Potency data for ten compounds are collected here from PubChem BioAssay AID1768 (National Center for Advancing Translational Sciences (NCATS), 2009).

Out of some 270,000 compounds screened, about 620 (0.23%) were called active. Where a call stands in place of a potency, no number is given. Not shown: some 12% with an inconclusive outcome. Calls follow the shape of the dose curve; as a rule, active = well fitted inhibition curve with a large enough effect in the polarisation, with a control signal flat (not every such curve was filed as active); inconclusive = small, poorly fitted or top-dose-only effect, or effect the other way, or a change in a side signal; inactive = no such curve, though single readings can be large or run the other way; the % refers to the polarisation. Many of the other results were omitted from the sample, so actives are more common in it than they were.
Potency is read from the fitted curve at half-maximal effect.

Menin (Homo sapiens), sequence (O00255 whole entry, looked up, the tested form may be a part): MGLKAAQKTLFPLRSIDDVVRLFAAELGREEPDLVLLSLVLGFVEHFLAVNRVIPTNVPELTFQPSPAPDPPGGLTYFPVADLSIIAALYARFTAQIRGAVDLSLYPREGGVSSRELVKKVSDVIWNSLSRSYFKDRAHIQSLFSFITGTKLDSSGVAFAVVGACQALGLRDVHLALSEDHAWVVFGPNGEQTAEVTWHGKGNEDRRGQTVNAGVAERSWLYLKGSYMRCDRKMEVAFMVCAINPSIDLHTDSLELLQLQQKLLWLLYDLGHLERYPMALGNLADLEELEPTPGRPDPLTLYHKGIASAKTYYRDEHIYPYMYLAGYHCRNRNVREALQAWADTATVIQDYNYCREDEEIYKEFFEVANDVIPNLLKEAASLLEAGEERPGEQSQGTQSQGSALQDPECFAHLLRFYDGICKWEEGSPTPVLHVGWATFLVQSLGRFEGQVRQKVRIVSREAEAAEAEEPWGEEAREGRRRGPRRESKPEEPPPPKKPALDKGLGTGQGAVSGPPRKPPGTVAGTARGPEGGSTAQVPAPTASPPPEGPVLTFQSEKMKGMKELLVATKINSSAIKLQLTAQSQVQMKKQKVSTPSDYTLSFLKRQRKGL

In the experiment the target is Menin (Homo sapiens) (UniProt O00255). The experiment is described as follows: qHTS Assay for Inhibitors Targeting the Menin-MLL Interaction in MLL Related Leukemias: Competition With Texas Red Labeled MLL-derived Mutant Peptide. The conditions noted are these: fluorescence polarization; series mostly up to 61.6 µM. From the text:
qHTS Assay for Inhibitors Targeting the Menin-MLL Interaction in MLL Related Leukemias NIH Chemical Genomics Center [NCGC] NIH Molecular Libraries Probe Centers Network [MLPCN] MLPCN Grant: MH084875-01A1 Assay Submitter (PI): Jolanta Grembecka, Tomasz Cierpicki, University of Virginia Translocations of the MLL (Mixed Lineage Leukemia) gene are frequently found in human leukemias affecting both children and adults. Fusion of MLL to one of more than 60 genes results in generation of oncogenic proteins upregulating Hox genes, which are vital to blood cell development. Patients harboring fusion of the MLL gene suffer from aggressive leukemias and respond poorly to available therapies. All of the oncogenic fusion proteins have a preserved N-terminal fragment of MLL that has been identified to interact with menin. It has been recently discovered that association with menin is critical to the leukemogenic activity of the MLL fusion oncoproteins. Selective targeting of the menin-MLL interaction could provide an attractive therapeutic approach to develop novel drugs for MLL-related leukemias. Small molecules blocking the menin-MLL interaction should reverse the oncogenic potential of MLL fusion proteins. We have developed and optimized a fluorescence polarization-based assay for the identification of Menin-MLL inhibitors. The assay was run employing two different MLL-derived peptides. The present assay uses a 12 amino acid peptide labeled with fluorescein at its N-terminus. This peptide consists of the menin high affinity binding motif from MLL and is potently bound by menin. Another peptide with a mutated sequence, labeled with Texas Red, was used in parallel as a less stringent screen for inhibitors.
The Menin protein, the MLL-wild type (w.t.) derived peptide (N-terminal 12 amino acids), the MLL-derived peptide labeled with Texas Red and the MLL-w.t. peptide labeled with Fluorescein were kindly supplied by laboratory of Dr. Jolanta Grembecka, University of Virginia. All protein and peptide solutions were stored in single use aliquots at -80C. The Eu3+ Cyrptate-conjugated mouse monoclonal antibody anti-6 Histidine (Eu3+-AB) and the Streptavidin-XL665 conjugate (XL665) were purchased from Cisbio International (Bedford, MA). All antibody and XL665 conjugate solution stocks were stored in single use aliquots at -20C. The Buffer components for all assays were purchased from Sigma-Aldrich (St. Louis, MO) and Invitrogen (Carlsbad, CA). FP Assay Reagents: 1. FP reaction buffer: 50 mM Tris-HCl pH 7.5, 50 mM NaCl, 1mM DTT. Before use, 0.05% BSA is added. 2. Menin protein, MLL-w.t. labeled with fluorescein, MLL-mutant peptide labeled with texas red. Stored in singe use aliquots at -80C. 3. MLL-w.t. unlabeled peptide as positive control: 10 uM final in FP buffer. FP Assay Procedure: 1. Prepare Menin at 200 nM, MLL-w.t.-fluorescein at 25 nM, and MLL-mutant-texas red at 50 nM mixture in FP buffer. 2. Prepare Menin at 200 nM, MLL-w.t.-fluorescein at 25 nM, MLL-mutant-texas red at 50 nM, and 10 uM MLL-w.t. unlabeled mixture in FP buffer. 3. Prepare MLL-w.t.-fluorescein at 25 nM and MLL-mutant-texas red at 50 nM mixture in FP buffer. 3. Dispense 4 ul per well of reagent in step 1 in columns 2, 4 - 48 in a black 1536 well plate, dispense 4 ul per well of reagents from steps 2 and 3 in columns 1 and 3 respectively. Incubate plate at ambient for 15 minutes. 4. Transfer 23 nl per well of compound to plate and incubate at ambient for 1 hr. 5. Read fluorescence polarization for each label using the PerkinElmer Envision. Envision protocol for fluorescein: FITC FP Dual Enh Mirror, Excitation filter 480, Emission filter (1) P-pol 535, Emission filter (2) S-pol 535 Envision protocol for texas red: FP Dual Enh Mirror, Excitation filter 555, Emission filter (1) P-pol 632, Emission filter (2) S-pol 632
(qHTS replaces the single test concentration by a dilution series.)
Take `CC[C@H]1CN2CCc3cc(OC)c(OC)cc3[C@@H]2C[C@@H]1C[C@H]1NCCc2cc(OC)c(OC)cc21`: the Potency was 22.4 µM (active).

On to `CC(=O)[O][Sn]([c]1ccccc1)([c]1ccccc1)[c]1ccccc1`, for which the Potency result was “inactive”. With `N#Cc1cc(Br)c(O)c(Br)c1` the entry was “inactive”; with `C[C@]12O[C@H](C[C@@]1(O)C(=O)O)n1c3ccccc3c3c4c(c5c6ccccc6n2c5c31)CNC4=O`, “inactive”. As for `CO[C@H]1[C@@H](O)[C@@H](C)O[C@H](O[C@H]2[C@H](Oc3cccc4c(O)c5c(=O)oc6ccc(C)c7c(=O)oc(c34)c5c67)O[C@H](C)[C@H](O)[C@@H]2O)[C@@H]1O`, the Potency result is “inactive”. With `CC[N+](C)(CC)CCC[n+]1c(-c2ccccc2)c2cc(N)ccc2c2ccc(N)cc21` the figure was 12.6 µM (active). Regarding `O=C1CCc2cccc3c2N1CC3`, the Potency entry was “inactive”.

Consider `C[C@@H]1C[C@H]2CC[C@H](O2)[C@H](C)C(=O)O[C@@H](C)C[C@@H]2CC[C@@H](O2)[C@@H](C)C(=O)O[C@H](C)C[C@H]2CC[C@H](O2)[C@H](C)C(=O)O[C@@H](C)C[C@@H]2CC[C@@H](O2)[C@@H](C)C(=O)O1`, for which the Potency result is “inactive”. On to `COC([CH2][Hg])CNC(=O)c1ccccc1OCC(=O)O` (stereo not given), for which the Potency result was “inactive”. As to `CCN(CC)c1nc(C)cc(OP(=S)(OC)OC)n1`, the Potency entry was “inactive”.
